Assay results from the supplement of paper PMC10849652.
Targets with a hit are over-represented here; the source holds about 7,900 in all. About 0.6% of all pairs of compound and target were hits.

Assays:
Assay in all cases: log2 fold change, soluble protein after heating vs DMSO (PISA); higher = thermal stabilisation; K562 cells, 10 uM, 30 min; active = over 0.2 and 3.5 SD of the protein, either way, in both replicates (recomputed)
[1] = compound: CC1=C(C=C(C=C1)NC(=O)C2=CC(=CC=C2)C(C)(C)C#N)NC3=CC4=C(C=C3)N=CN(C4=O)C
Procedure, shortened: (§1)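 Values are thermal stability changes relative to control samples and are taken from duplicates. They are stated as log2 fold changes. Before quantification by TMTpro 16plex LC-MS/MS with equalised channel sums, K562 cells at 2×10^6 cells/mL were treated with 10 μM compound for 30 min, heated in aliquots for 3 min across 48°C-58°C, pooled, extracted in PBS with 0.5% NP-40 at 4°C, and centrifuged at 21,000xg for 90 min to give the soluble supernatant.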

[2] = compound: CC1=C(C=C(C=C1)NC(=O)C2=CC(=CC=C2)N(C)C)NC(=O)C3=CC=C(C=C3)O
Procedure, shortened: as §1

[3] = compound: CC1=CC=C(C=C1)SC2=C3C=C(SC3=CN=C2)C(=O)N
Procedure, shortened: as §1

[4] = compound: CC1=NC(=CC=C1)C2=C(N=C(N2)C(C)(C)C)C3=CC4=NC=CN=C4C=C3
Procedure, shortened: as §1

[5] = compound: CCCCN(Cc1ccc(C(=O)NO)cc1)C(=O)Nc1ccccc1 [Nexturastat A]
Procedure, shortened: as §1

[6] = compound: CCCS(=O)(=O)Nc1ccc(F)c(C(=O)c2c[nH]c3ncc(-c4ccc(Cl)cc4)cc23)c1F [vemurafenib]
Procedure, shortened: as §1

[7] = compound: CCCS(=O)(=O)Nc1ccc(F)c(C(=O)c2c[nH]c3ncc(Cl)cc23)c1F
Procedure, shortened: as §1

[8] = compound: CCCc1cc(C)[nH]c(=O)c1CNC(=O)c1cc(-c2ccnc(N3CCN(C)CC3)c2)cc2c1cnn2C(C)C
Procedure, shortened: as §1

[9] = compound: CCN(CC)Cc1ccc2cc(COC(=O)Nc3ccc(C(=O)NO)cc3)ccc2c1 [givinostat]
Procedure, shortened: as §1

[10] = compound: CCN(CCCOc1ccc2c(Nc3cc(CC(=O)Nc4cccc(F)c4)[nH]n3)ncnc2c1)CCOP(=O)(O)O [barasertib]
Procedure, shortened: as §1

[11] = compound: CC[C@@H]1C(=O)N(C)c2cnc(Nc3ccc(C(=O)NC4CCN(C)CC4)cc3OC)nc2N1C1CCCC1
Procedure, shortened: as §1

[12] = compound: CC[C@@H]1C(=O)N(C)c2cnc(Nc3ccc(C(=O)N[C@H]4CC[C@H](N5CCN(CC6CC6)CC5)CC4)cc3OC)nc2N1C(C)C [volasertib]
Procedure, shortened: as §1

[13] = compound: CC[C@H](C)N1C=C(C2=C(C=C(C=C21)C3=CN=C(C=C3)N4CCNCC4)C(=O)NCC5=C(C=C(NC5=O)C)C)C
Procedure, shortened: as §1

[14] = compound: CC[C@H](C)[C@@H](C(=O)N[C@@H]([C@@H](C)O)C(=O)N[C@@H](CC(C)C)C(=O)[C@]1(CO1)C)NC(=O)[C@H]([C@@H](C)CC)N(C)C(=O)C [epoxomicin]
Procedure, shortened: as §1

[15] = compound: CCn1c(C(=O)N(C2CC2)C2CC2)cc2c3c(ncn3C)c(Nc3cc(C)n(C)n3)nc21
Procedure, shortened: as §1

[16] = compound: CCn1cc(-c2ccnc3[nH]c(-c4cccc(CN(C)C)c4)cc23)c(-c2ccc(NC(=O)N(C)C)cc2)n1
Procedure, shortened: as §1

[17] = compound: CN(C)CC(=O)Nc1ccc2[nH]c(=O)c3ccccc3c2c1
Procedure, shortened: as §1

[18] = compound: CN(CCOC1=CC=C(C=C1)C[C@H]2C(=O)NC(=O)S2)C3=CC=CC=N3 (racemic) [rosiglitazone]
Procedure, shortened: as §1

[19] = compound: CN1C2=C(C3=C1C(=O)N(N=C3)CC4=CC(=CC=C4)N)SC(=C2)S(=O)C
Procedure, shortened: as §1

[20] = compound: CN1CCC(CNc2ccc3ncc(-c4cccc(OC(F)(F)F)c4)n3n2)CC1
Procedure, shortened: as §1

Measured: log2 fold change

PARG (UniProt Q86W56)
inactive: [1] 0.126 | [2] -0.064 | [3] -0.008 | [4] 0.025 | [5] 0.018 | [6] 0.087 | [7] -0.006 | [8] -0.003 | [9] 0.107 | [10] 0.07 | [11] 0.036 | [12] -0.025 | [13] 0.059 | [14] 0.004 | [15] -0.126 | [16] -0.016 | [17] 0.09 | [18] 0.059 | [19] 0.005 | [20] -0.126

PGGHG (UniProt Q32M88)
inactive: [1] 0.017 | [2] -0.127 | [3] 0.197 | [4] -0.003 | [5] 0 | [6] -0.044 | [7] -0.091 | [8] -0.175 | [9] -0.003 | [10] 0.001 | [11] 0.012 | [12] 0.098 | [13] 0.051 | [14] 0.011 | [15] -0.094 | [16] -0.025 | [17] 0.069 | [18] 0.029 | [19] -0.025 | [20] -0.096

PTGR2 (UniProt Q8N8N7)
UniProt Q8N8N7, sequence (Q8N8N7 whole entry, looked up): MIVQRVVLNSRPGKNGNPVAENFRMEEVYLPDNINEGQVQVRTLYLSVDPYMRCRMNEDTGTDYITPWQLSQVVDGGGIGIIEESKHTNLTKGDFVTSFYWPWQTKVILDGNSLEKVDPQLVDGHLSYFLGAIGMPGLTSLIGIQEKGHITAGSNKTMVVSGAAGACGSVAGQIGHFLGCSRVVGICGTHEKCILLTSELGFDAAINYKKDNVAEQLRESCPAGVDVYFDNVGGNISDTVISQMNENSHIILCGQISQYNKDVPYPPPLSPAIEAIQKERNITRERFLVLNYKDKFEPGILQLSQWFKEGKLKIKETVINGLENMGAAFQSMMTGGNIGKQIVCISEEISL
active: [11] 1.1 | [12] 1.27
inactive: [1] -0.022 | [2] -0.058 | [3] 0.022 | [4] -0.056 | [5] -0.175 | [6] -0.022 | [7] -0.021 | [8] 0.234 | [9] 0.139 | [10] 0 | [13] 0.154 | [14] -0.006 | [15] 0.244 | [16] -0.117 | [17] 0.181 | [18] -0.009 | [19] 0.025 | [20] -0.278

PRUNE1 (UniProt Q86TP1)
UniProt Q86TP1, sequence (Q86TP1 whole entry, looked up): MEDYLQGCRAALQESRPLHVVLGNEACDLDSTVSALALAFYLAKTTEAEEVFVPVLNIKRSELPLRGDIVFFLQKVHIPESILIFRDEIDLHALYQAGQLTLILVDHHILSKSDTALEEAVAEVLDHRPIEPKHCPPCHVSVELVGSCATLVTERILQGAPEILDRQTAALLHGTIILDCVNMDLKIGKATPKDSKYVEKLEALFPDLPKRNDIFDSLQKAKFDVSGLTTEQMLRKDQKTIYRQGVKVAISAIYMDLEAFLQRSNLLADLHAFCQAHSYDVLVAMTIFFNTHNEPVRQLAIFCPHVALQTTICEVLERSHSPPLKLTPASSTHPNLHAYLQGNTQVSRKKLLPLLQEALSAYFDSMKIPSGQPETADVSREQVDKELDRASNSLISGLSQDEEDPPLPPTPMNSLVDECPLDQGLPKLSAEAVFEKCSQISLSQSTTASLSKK
active: [12] -0.417
inactive: [1] 0.056 | [2] -0.014 | [3] -0.005 | [4] -0.028 | [5] 0.161 | [6] 0.129 | [7] 0.036 | [8] 0.022 | [9] 0.056 | [10] 0.105 | [11] -0.083 | [13] 0.067 | [14] 0.012 | [15] -0.035 | [16] -0.024 | [17] -0.018 | [18] 0.04 | [19] -0.079 | [20] -0.089

PRIM1 (UniProt P49642)
inactive: [1] 0.02 | [2] -0.083 | [3] 0.061 | [4] -0.004 | [5] 0.162 | [6] 0.042 | [7] 0.1 | [8] 0.074 | [9] 0.031 | [10] 0.056 | [11] -0.097 | [12] -0.249 | [13] 0.093 | [14] 0.088 | [15] -0.072 | [16] -0.018 | [17] 0.117 | [18] 0.048 | [19] 0.052 | [20] -0.12

PPP1R12A (UniProt O14974)
UniProt O14974, sequence (O14974 whole entry, looked up): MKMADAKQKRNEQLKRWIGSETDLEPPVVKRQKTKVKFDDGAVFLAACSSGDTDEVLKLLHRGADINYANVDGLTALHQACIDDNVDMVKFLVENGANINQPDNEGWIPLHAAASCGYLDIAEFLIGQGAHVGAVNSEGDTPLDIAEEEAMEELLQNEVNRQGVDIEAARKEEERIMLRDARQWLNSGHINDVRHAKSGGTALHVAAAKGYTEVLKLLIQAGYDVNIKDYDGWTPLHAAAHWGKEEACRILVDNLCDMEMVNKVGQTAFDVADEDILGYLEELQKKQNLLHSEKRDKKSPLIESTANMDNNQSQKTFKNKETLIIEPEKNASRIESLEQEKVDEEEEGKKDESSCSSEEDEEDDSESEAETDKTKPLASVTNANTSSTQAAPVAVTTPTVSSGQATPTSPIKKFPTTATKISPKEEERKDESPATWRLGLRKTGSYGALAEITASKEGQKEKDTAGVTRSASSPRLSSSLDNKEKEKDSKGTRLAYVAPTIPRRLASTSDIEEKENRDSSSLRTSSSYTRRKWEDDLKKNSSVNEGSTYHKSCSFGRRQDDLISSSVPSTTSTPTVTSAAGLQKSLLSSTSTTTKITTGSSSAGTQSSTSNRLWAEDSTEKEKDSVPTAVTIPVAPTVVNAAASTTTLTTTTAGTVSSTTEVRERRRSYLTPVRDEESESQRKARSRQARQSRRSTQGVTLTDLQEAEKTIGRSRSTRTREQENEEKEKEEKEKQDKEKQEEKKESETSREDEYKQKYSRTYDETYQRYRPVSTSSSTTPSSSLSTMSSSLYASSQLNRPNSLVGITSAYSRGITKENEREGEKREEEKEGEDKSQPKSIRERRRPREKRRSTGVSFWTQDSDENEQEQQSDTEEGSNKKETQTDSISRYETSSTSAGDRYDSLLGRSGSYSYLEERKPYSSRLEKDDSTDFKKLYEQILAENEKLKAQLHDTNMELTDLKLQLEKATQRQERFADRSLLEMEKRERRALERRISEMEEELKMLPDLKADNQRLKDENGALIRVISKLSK
inactive: [1] -0.012 | [2] -0.036 | [3] 0.046 | [4] 0.045 | [5] 0.001 | [6] 0.015 | [7] 0.073 | [8] -0.032 | [9] 0.048 | [10] 0.066 | [11] -0.136 | [13] 0.066 | [14] 0.067 | [15] -0.028 | [16] -0.229 | [17] 0 | [18] 0.059 | [19] -0.016
active: [12] -0.468 | [20] -0.536

PARN (UniProt O95453)
UniProt O95453, sequence (O95453 whole entry, looked up): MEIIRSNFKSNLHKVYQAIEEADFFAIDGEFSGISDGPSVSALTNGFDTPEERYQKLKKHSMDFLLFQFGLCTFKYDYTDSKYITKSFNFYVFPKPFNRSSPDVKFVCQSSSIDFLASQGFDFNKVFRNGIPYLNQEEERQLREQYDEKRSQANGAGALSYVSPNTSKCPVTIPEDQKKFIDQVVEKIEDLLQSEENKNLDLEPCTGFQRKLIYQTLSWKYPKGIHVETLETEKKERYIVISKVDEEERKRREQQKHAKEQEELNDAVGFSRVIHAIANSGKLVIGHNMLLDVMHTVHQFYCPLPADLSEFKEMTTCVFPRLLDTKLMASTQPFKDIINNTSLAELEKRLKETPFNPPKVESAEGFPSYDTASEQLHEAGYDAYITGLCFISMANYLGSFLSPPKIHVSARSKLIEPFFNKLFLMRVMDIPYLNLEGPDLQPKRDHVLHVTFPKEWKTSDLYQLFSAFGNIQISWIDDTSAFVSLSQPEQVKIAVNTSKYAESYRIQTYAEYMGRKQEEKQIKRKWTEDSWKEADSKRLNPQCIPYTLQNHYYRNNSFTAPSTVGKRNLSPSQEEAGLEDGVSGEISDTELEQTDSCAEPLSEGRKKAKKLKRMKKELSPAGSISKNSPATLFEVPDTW
active: [12] -0.401
inactive: [1] -0.038 | [2] -0.004 | [3] 0.004 | [4] 0.013 | [5] -0.069 | [6] 0 | [7] 0.043 | [8] -0.058 | [9] 0.059 | [10] 0.057 | [11] -0.146 | [13] 0.059 | [14] 0.051 | [15] -0.021 | [16] -0.076 | [17] 0.017 | [18] 0.017 | [19] -0.057 | [20] -0.196

PPOX (UniProt P50336)
active: [20] -0.583
inactive: [1] 0.402 | [2] -0.014 | [3] 0.043 | [4] 0.099 | [5] -0.232 | [6] 0.065 | [7] 0.046 | [8] 0.184 | [9] -0.063 | [10] 0 | [11] -0.134 | [12] -0.023 | [13] -0.017 | [14] -0.002 | [15] 0.109 | [16] -0.052 | [17] 0.008 | [18] 0.127 | [19] -0.164

PLCG1 isoform 2 (UniProt P19174)
inactive: [1] 0.045 | [2] -0.011 | [3] 0.039 | [4] -0.012 | [5] 0.019 | [6] 0.003 | [7] 0.079 | [8] -0.019 | [9] -0.013 | [10] 0.031 | [11] -0.031 | [12] -0.25 | [13] 0.05 | [14] 0.014 | [15] -0.097 | [16] -0.187 | [17] 0.085 | [18] 0.09 | [19] 0.083
active: [20] -0.412

PDPK1 (UniProt O15530)
inactive: [1] -0.026 | [2] -0.055 | [3] 0.019 | [4] -0.007 | [5] -0.12 | [6] 0.03 | [7] 0.003 | [8] -0.018 | [9] 0.032 | [10] 0.035 | [11] -0.136 | [12] -0.232 | [13] 0.034 | [14] 0.055 | [15] -0.035 | [16] -0.05 | [17] 0.034 | [18] 0.064 | [19] -0.008 | [20] -0.275

PNPLA2 (UniProt Q96AD5)
UniProt Q96AD5, sequence (Q96AD5 whole entry, looked up): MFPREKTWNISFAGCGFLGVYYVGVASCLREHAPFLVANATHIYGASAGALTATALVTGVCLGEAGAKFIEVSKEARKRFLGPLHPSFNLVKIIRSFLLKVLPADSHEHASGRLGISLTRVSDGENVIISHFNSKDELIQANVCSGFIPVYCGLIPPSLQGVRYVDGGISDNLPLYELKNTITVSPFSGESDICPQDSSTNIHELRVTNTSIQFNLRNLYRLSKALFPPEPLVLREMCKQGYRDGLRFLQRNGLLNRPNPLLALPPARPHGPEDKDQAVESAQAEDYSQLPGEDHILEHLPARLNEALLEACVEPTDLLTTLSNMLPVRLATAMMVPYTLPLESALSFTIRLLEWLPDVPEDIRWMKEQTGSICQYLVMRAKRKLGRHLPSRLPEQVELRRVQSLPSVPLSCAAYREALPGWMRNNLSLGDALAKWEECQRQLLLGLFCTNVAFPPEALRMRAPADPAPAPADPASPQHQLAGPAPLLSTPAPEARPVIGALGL
inactive: [1] 0.009 | [2] -0.017 | [3] -0.003 | [4] 0.008 | [5] -0.021 | [6] -0.017 | [7] 0.053 | [8] 0.026 | [9] 0.036 | [10] -0.092 | [11] 0.11 | [12] 0.126 | [13] 0.015 | [14] -0.041 | [15] 0.013 | [16] 0.156 | [17] -0.044 | [18] -0.155 | [19] -0.025 | [20] -0.068

PFDN1 (UniProt O60925)
UniProt O60925, sequence (O60925 whole entry, looked up): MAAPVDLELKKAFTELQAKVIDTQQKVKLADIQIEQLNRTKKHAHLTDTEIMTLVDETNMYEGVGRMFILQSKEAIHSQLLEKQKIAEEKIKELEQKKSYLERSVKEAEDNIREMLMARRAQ
inactive: [1] 0.039 | [2] -0.131 | [3] 0.089 | [4] 0.041 | [5] -0.071 | [6] 0.172 | [7] -0.019 | [8] -0.016 | [9] 0.004 | [10] 0.002 | [11] 0.044 | [12] -0.009 | [13] -0.004 | [14] 0.183 | [15] 0.02 | [16] -0.019 | [17] 0 | [18] 0.003 | [19] -0.119 | [20] 0.113

PIK3C3 (UniProt Q8NEB9)
UniProt Q8NEB9, sequence (Q8NEB9 whole entry, looked up): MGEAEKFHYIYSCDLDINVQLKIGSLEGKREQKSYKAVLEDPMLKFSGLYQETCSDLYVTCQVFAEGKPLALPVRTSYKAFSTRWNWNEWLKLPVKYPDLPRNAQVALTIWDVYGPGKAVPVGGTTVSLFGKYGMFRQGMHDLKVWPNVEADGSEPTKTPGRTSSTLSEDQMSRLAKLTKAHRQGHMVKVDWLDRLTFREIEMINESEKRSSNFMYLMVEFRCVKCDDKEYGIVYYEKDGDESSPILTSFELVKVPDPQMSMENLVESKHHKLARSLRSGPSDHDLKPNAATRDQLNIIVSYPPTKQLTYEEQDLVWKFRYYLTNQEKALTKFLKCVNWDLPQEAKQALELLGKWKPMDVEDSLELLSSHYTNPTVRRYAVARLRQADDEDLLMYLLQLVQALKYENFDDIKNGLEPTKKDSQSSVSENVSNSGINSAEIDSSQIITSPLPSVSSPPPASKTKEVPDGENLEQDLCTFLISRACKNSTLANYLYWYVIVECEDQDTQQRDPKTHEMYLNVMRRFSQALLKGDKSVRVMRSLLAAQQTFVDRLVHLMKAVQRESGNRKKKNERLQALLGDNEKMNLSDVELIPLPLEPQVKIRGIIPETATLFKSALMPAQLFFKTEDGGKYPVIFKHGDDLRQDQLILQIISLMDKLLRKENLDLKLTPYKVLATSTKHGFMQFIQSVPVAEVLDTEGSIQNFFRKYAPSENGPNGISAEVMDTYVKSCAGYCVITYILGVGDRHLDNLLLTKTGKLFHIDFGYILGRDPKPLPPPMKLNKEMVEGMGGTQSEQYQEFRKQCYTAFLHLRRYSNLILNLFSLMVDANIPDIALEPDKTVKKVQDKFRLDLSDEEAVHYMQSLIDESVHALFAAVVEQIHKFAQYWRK
active: [5] 0.54
inactive: [1] 0.003 | [2] 0.015 | [3] -0.046 | [4] -0.085 | [6] -0.001 | [7] 0.02 | [8] -0.051 | [9] 0.088 | [10] -0.015 | [11] 0.16 | [12] 0.153 | [13] 0.023 | [14] -0.071 | [15] 0.044 | [16] -0.117 | [17] -0.03 | [18] -0.022 | [19] 0.025 | [20] 0.015

POMK (UniProt Q9H5K3)
UniProt Q9H5K3, sequence (Q9H5K3 whole entry, looked up): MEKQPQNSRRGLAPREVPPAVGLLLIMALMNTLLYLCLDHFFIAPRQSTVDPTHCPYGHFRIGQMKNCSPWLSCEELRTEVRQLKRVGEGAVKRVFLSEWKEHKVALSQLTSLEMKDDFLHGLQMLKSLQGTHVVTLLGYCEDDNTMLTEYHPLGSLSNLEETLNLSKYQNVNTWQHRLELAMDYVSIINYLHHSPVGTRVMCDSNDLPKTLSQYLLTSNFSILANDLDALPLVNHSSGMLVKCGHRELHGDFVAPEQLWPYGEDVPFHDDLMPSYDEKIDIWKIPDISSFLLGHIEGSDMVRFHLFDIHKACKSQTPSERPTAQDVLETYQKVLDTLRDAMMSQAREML
inactive: [1] 0.029 | [2] -0.018 | [3] 0.028 | [4] 0 | [5] -0.01 | [6] 0.04 | [7] 0.041 | [8] 0 | [9] 0.002 | [10] 0.11 | [11] -0.079 | [12] -0.093 | [13] 0.014 | [14] -0.05 | [15] 0.054 | [16] 0.054 | [17] -0.007 | [18] 0.012 | [19] 0.023 | [20] -0.082

PJA2 (UniProt O43164)
inactive: [1] -0.059 | [2] 0.019 | [3] -0.008 | [4] -0.019 | [5] 0.188 | [6] -0.024 | [7] -0.062 | [8] -0.024 | [9] 0.017 | [10] -0.004 | [11] -0.007 | [12] 0.001 | [13] 0.014 | [14] 0.202 | [15] 0.055 | [16] 0.066 | [17] -0.051 | [18] 0.004 | [19] -0.001 | [20] -0.156

PDLIM7 (UniProt Q9NR12)
UniProt Q9NR12, sequence (Q9NR12 whole entry, looked up): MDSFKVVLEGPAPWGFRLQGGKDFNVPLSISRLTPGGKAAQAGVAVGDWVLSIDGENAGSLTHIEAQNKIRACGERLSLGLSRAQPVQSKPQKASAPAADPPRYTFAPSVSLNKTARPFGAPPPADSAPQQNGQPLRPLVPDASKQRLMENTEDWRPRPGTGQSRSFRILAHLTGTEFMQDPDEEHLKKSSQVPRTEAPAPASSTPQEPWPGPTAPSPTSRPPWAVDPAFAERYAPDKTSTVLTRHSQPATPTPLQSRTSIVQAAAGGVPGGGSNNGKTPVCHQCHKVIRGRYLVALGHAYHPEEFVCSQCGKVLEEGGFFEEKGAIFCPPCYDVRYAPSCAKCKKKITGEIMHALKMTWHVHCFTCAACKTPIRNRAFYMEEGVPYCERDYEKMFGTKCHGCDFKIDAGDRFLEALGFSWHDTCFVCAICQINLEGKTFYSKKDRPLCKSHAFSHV
active: [12] -0.24
inactive: [1] 0.02 | [2] -0.029 | [3] -0.002 | [4] 0.046 | [5] -0.016 | [6] 0.026 | [7] 0.032 | [8] 0.001 | [9] 0.05 | [10] 0.032 | [11] -0.084 | [13] 0.012 | [14] 0.013 | [15] -0.053 | [16] -0.064 | [17] 0.039 | [18] 0.039 | [19] 0.023 | [20] -0.021
